In all, about 69,000 compounds went through this assay and about 50 (0.07%) showed an effect of 50% or more. The list comes from a sample in which strong results are over-represented; it also holds similar structures and randomly drawn compounds.

This test deals with Lysine--tRNA ligase (Plasmodium falciparum (isolate 3D7)) (UniProt Q8IDJ8). As to the kind of experiment: Pf-KRS-1 (Lysyl-RNA Synthetase-1, KRS-1, cytosolic KRS) from Plasmodium falciparum. Inhibitor assay, 384 well plate, luminescence read. The class given is functional. Details: scale not given: in the data most compounds retested in dose-response had high values. The following applies: 30 µM.
Chain of Lysine--tRNA ligase (Plasmodium falciparum (isolate 3D7)) (Q8IDJ8 1-583): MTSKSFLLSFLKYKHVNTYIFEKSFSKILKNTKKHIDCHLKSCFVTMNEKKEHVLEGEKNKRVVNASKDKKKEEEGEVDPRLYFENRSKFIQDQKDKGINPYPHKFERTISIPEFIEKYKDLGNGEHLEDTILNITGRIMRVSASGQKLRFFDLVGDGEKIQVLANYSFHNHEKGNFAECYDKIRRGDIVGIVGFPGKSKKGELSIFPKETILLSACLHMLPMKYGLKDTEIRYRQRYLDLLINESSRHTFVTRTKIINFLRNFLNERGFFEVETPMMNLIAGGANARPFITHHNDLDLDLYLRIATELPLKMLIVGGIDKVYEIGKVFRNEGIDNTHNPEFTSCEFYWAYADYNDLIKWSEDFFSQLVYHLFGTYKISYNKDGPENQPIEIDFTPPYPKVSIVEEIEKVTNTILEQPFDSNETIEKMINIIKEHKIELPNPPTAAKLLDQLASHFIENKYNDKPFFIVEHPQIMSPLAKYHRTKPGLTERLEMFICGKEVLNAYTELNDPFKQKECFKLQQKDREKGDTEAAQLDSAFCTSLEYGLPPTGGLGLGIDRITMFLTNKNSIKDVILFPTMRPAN
On to `Cc1cccc(S(=O)(=O)N2CC[C@H]3[C@H]2CCN3c2ncccn2)c1`, for which the Percent Effect was 1.51%.

Regarding `CCCOC(C)Cn1ccc2[nH]c(=O)c(C#N)cc2c1=O` (stereo not drawn), the Percent Effect stood at 61.2%.

Take `CN(C(=O)c1ccccn1)c1nc2c(s1)CCc1c-2cnn1C`: the Percent Effect was 0.965%.

Take `COC[C@@]12CC[C@@H](N3CCOCC3)C[C@H]1CCN(c1nc(CO)cs1)C2`: the Percent Effect was 10.3%.

On to `CCCN1CCN(C(=O)c2cccc3cccnc23)[C@H]2CS(=O)(=O)C[C@H]21`, for which the Percent Effect amounted to -0.361%.

`Cc1noc(C)c1CN1CCO[C@H]2CN(CC3CC3)C[C@H]21`: the Percent Effect is 2.54%.

With `COc1ccc(OC)c(C2CC(=O)Nc3nc(N4CCOCC4)sc32)c1` (stereo not drawn), the Percent Effect came to 84.5%.

`Cn1nc2c(cc1=O)CN(Cc1nc(-c3ccco3)no1)CC2`: the Percent Effect was 5.02%.

Take `COCCN1C[C@H]2CCC[C@@H](CNc3ncccn3)[C@H]2C1`: the Percent Effect is 5%.

Take `CCOCC1CN(Cc2ccc(F)cc2)Cc2nn(CC3CC3)cc21` (stereo not drawn): the Percent Effect was 3.6%.

On to `COc1ccc(C2CC(=O)NCc3nc(N(C)C)sc32)c(O)c1` (stereo not drawn), for which the Percent Effect was 1.01%.

Take `CNc1nc2c(s1)C(c1cccc(Cl)c1Cl)CC(=O)N2` (stereo not drawn): the Percent Effect came to 29.5%.

`CC(O)(CNc1ccc(Cl)c(C#N)n1)c1ccccc1` (stereo not drawn): the Percent Effect stood at 8.49%.

Turning to `CCCN(CCc1cccc(F)c1)c1ccc2nnnn2n1`, the Percent Effect amounted to 10.9%.

Regarding `CN1CCC(N2Cc3nc(N)ncc3C2=O)CC1`, the Percent Effect was 2.22%.

As for `O=C(NC1CC(F)(F)C1)[C@]12COC[C@H]1CN(Cc1ccsc1)C2`, the Percent Effect came out at 3.2%.

Consider `CNc1nc2c(s1)C(c1cc(Cl)ccc1F)CC(=O)N2` (stereo not drawn), for which the Percent Effect came out at 44.9%.

For the molecule `CO[C@H]1CC[C@H]2[C@H]1OCCN2Cc1ccc(F)c(F)c1`, the Percent Effect came out at -6.11%.

As for `CS(=O)(=O)NC[C@@H]1OC[C@H]2CN(Cc3ccccc3)CC[C@H]21`, the Percent Effect was 3.37%.

Turning to `O=c1[nH]c2c(c(=O)n1C1CCCCC1)CCC2Nc1ccccc1Cl` (stereo not drawn), the Percent Effect amounted to 61.5%.

For `COc1ccc(C2CC(=O)Nc3nc(N4CCOCC4)sc32)c(OC)c1` (stereo not drawn), the Percent Effect worked out at 86.4%.

As for `COc1ccc(CNC(=O)Nc2ccc(=O)n(C)c2)cc1`, the Percent Effect amounted to 77.6%.

On to `O=c1[nH]c2c(c(=O)n1C1CCCCC1)CCC2NCc1ccccc1` (stereo not drawn), for which the Percent Effect was found to be 11.2%.

With `CCCN(C(=O)c1cnc(C)cn1)c1nc2c(s1)CCc1c-2cnn1C`, the Percent Effect was 40.4%.

On to `COC[C@@]12CCO[C@@H]1CCN(Cc1ccccc1OC)C2`, for which the Percent Effect is 6.78%.

For the molecule `CCCn1cc(NC(=O)c2cccnc2O)ccc1=O`, the Percent Effect was 10.4%.

On to `CC(C)C(=O)N1CCN(C(=O)c2cc(C(C)C)no2)[C@H]2CS(=O)(=O)C[C@H]21`, for which the Percent Effect turned out to be 2.34%.

In the case of `CN1C(=O)CO[C@H]2CCN(C(=O)Cc3ccc4c(c3)CCCC4)CC[C@@H]21`, the Percent Effect turned out to be 0.27%.

In the case of `COCCN(C(=O)c1ccccn1)c1nc2c(s1)CCc1c-2cnn1C`, the Percent Effect worked out at 52.4%.

In the case of `COc1ncccc1C(=O)N1C[C@@H]2COC[C@]2(CN(C)C)C1`, the Percent Effect was -2.56%.

For `CCOCC(=O)N1CC[C@@H]2O[C@@H](C)C[C@H]2C1`, the Percent Effect amounted to 2.15%.

Consider `CNC(=O)[C@@H]1C[C@H]2CN(Cc3csc(C)n3)C[C@H]2N1C(C)C`, for which the Percent Effect worked out at 4.1%.

For the molecule `CCCn1cc(NC(=O)c2ccncc2)ccc1=O`, the Percent Effect was 36.1%.

With `CNC(=O)[C@@H]1COC[C@H]2CN(C(=O)COc3ccccc3)C[C@H]21`, the Percent Effect amounted to 5.31%.

Consider `Cc1cc(CN2C[C@@H]3CN(Cc4ccsc4)CCO[C@@H]3C2)no1`, for which the Percent Effect stood at 3.95%.

Consider `COCCN1C[C@H]2CN(Cc3cccc(OC)c3)CCN2C1=O`, for which the Percent Effect is 8.64%.

For the molecule `COCc1nc2cc(NCc3scnc3C)ccc2o1`, the Percent Effect was 13.6%.

With `COc1ccc(C2CC(=O)Nc3c2cnn3C)cc1` (stereo not drawn), the Percent Effect came out at -3.99%.

Consider `Cn1nc2c(cc1=O)CN(CC1CCCCO1)CC2` (stereo not drawn), for which the Percent Effect stood at 50.5%.

Take `CCOc1cccc(C2CC(=O)NCc3nc(N4CCCC4)sc32)c1` (stereo not drawn): the Percent Effect is 1.45%.

For the molecule `CCCn1cc(NC(=O)c2ccc(S(=O)(=O)CC)cc2)ccc1=O`, the Percent Effect was 78.9%.

As for `CC(C)SCCn1ccc2[nH]c(=O)c(C#N)cc2c1=O`, the Percent Effect is 48.5%.

For the molecule `COc1cccc(C2CC(=O)Nc3nc(N)sc32)c1OC` (stereo not drawn), the Percent Effect is 62.7%.

Take `O=C1CC(c2ccccc2Br)c2sc(N3CCOCC3)nc2N1` (stereo not drawn): the Percent Effect worked out at 60.1%.

For `CCOCC1CN(Cc2ccc(OC)cc2)Cc2nn(CC3CC3)cc21` (stereo not drawn), the Percent Effect amounted to 60.3%.

Turning to `CCn1ncnc1C1CC(=O)NCc2nc(N3CCCC3)sc21` (stereo not drawn), the Percent Effect came to 2.27%.

Take `Cc1c(Cl)cccc1S(=O)(=O)N1C[C@@H]2CC[C@H](C1)N(C)C2=O`: the Percent Effect was 3.71%.

`Cn1nc2c(cc1=O)CN(Cc1nc(C3CC3)no1)CC2`: the Percent Effect was found to be 8.16%.

With `COCc1cnc2n1CCN(C(=O)c1ccc3ccccc3n1)C2C` (stereo not drawn), the Percent Effect was 10.7%.

With `OC1CN(c2nc3c(C(F)(F)F)cccc3s2)C1`, the Percent Effect was determined as -2.21%.

For `O=C(N1CCCC1)N1C[C@H]2CCC[C@@]2(COCc2ccccn2)C1`, the Percent Effect was 2.76%.

As for `O=C(CC1CCCC1)N1C[C@@H]2CCN(c3cccnc3)C[C@@H]2C1`, the Percent Effect worked out at 1.75%.

As to `Cc1noc(C)c1CN1CC[C@H]2C[C@H](c3nccs3)O[C@@H]2C1`, the Percent Effect is -0.715%.

Turning to `CN1[C@H](CN2CCCC2)C[C@@H]2CN(C(=O)Cc3cccs3)CC[C@@H]21`, the Percent Effect is -1.4%.

On to `c1ncc2c(n1)CN(CC1CCCCO1)CC2` (stereo not drawn), for which the Percent Effect was 84.6%.

Regarding `Cc1ccsc1C1CC(=O)Nc2c1cnn2C(C)C` (stereo not drawn), the Percent Effect is 3.08%.

As for `COCC(=O)N1C[C@@H](OCc2ccncc2)[C@@H]2OCCC[C@@H]21`, the Percent Effect came out at 0.763%.

As to `CC(C)Oc1ccccc1C1CC(=O)Nc2nc(N3CCOCC3)sc21` (stereo not drawn), the Percent Effect was 82.6%.
